# Data reported in the supplement of paper PMC4100887.
# ± gives the standard deviation of the averaged measurements.
# Test system: IMR-90
# Experiment: relative cell viability (ATPlite) vs untreated control (fraction); higher = less toxic
# Details: 1 µM; 72 h
row,SMILES,relative cell viability
1,"COC(=O)[C@]1(O)C[C@@H]2O[C@@]1(C)n1c3ccccc3c3c4c(c5c6ccccc6n2c5c31)C(=O)NC4 [K-252a, Nocardiopsis sp.]",0.668 ± 0.06
2,O=S(=O)(c1c(O)c(Cl)cc(Cl)c1Cl)c1c(O)c(Cl)cc(Cl)c1Cl [p38 MAP Kinase Inhibitor IV],0.988 ± 0.073
3,NC(=NN=Cc1ccc(-c2cccc([N+](=O)[O-])c2)o1)N[N+](=O)[O-] [ERK Inhibitor III],1.01 ± 0.12
4,O=C1NC(=O)c2c1c1c3ccccc3n3c1c1c2c2ccccc2n1[C@H]1CC[C@@H]3O1,1.04 ± 0.092
5,COc1ccc2c(c1)/C(=C/c1cnc[nH]1)C(=O)N2,1.31 ± 0.26
6,CC(C)(C)c1cc(C=C(C#N)C#N)cc(Br)c1O,0.962 ± 0.047
7,O=[N+]([O-])/C=C/c1ccc2c(c1)OCO2 [Syk Inhibitor III],0.932 ± 0.087

# Test system: K562
# Experiment: as above
# Details: 1 µM; 72 h
row,SMILES,relative cell viability
1,"COC(=O)[C@]1(O)C[C@@H]2O[C@@]1(C)n1c3ccccc3c3c4c(c5c6ccccc6n2c5c31)C(=O)NC4 [K-252a, Nocardiopsis sp.]",0.305 ± 0.26
2,O=S(=O)(c1c(O)c(Cl)cc(Cl)c1Cl)c1c(O)c(Cl)cc(Cl)c1Cl [p38 MAP Kinase Inhibitor IV],0.813 ± 0.076
3,NC(=NN=Cc1ccc(-c2cccc([N+](=O)[O-])c2)o1)N[N+](=O)[O-] [ERK Inhibitor III],0.937 ± 0.079
4,O=C1NC(=O)c2c1c1c3ccccc3n3c1c1c2c2ccccc2n1[C@H]1CC[C@@H]3O1,0.872 ± 0.058
5,COc1ccc2c(c1)/C(=C/c1cnc[nH]1)C(=O)N2,0.907 ± 0.17
6,CC(C)(C)c1cc(C=C(C#N)C#N)cc(Br)c1O,1 ± 0.12
7,O=[N+]([O-])/C=C/c1ccc2c(c1)OCO2 [Syk Inhibitor III],0.819 ± 0.063

# Test system: K562
# Experiment: relative cell viability (ATPlite) vs untreated control, with imatinib (fraction); higher = less toxic
# Details: 1 µM; 72 h; imatinib 0.125 µM
row,SMILES,relative cell viability
1,"COC(=O)[C@]1(O)C[C@@H]2O[C@@]1(C)n1c3ccccc3c3c4c(c5c6ccccc6n2c5c31)C(=O)NC4 [K-252a, Nocardiopsis sp.]",0.363 ± 0.26
2,O=S(=O)(c1c(O)c(Cl)cc(Cl)c1Cl)c1c(O)c(Cl)cc(Cl)c1Cl [p38 MAP Kinase Inhibitor IV],0.762 ± 0.026
3,NC(=NN=Cc1ccc(-c2cccc([N+](=O)[O-])c2)o1)N[N+](=O)[O-] [ERK Inhibitor III],0.775 ± 0.053
4,O=C1NC(=O)c2c1c1c3ccccc3n3c1c1c2c2ccccc2n1[C@H]1CC[C@@H]3O1,0.797 ± 0.069
5,COc1ccc2c(c1)/C(=C/c1cnc[nH]1)C(=O)N2,0.881 ± 0.08
6,CC(C)(C)c1cc(C=C(C#N)C#N)cc(Br)c1O,0.847 ± 0.017
7,O=[N+]([O-])/C=C/c1ccc2c(c1)OCO2 [Syk Inhibitor III],0.753 ± 0.033
